In PubChem BioAssay (NCI):
Compounds without any hit were thinned out: in the full panel of roughly 79,000, 15% have a hit. Unmarked numbers belong to inactive results. Active and inactive are the calls of the source. Rule as the data show it: active = growth inhibition above about 70%; inactive = the rest. Where a SMILES comes first, the peptide text is derived from it. The star is where a group is joined. Boc = CC(C)(C)OC(=O)*; OtBu = CC(C)(C)O*

assay: NCI Yeast Anticancer Drug Screen. Data for the mec2-1 strain (AID 157); conditions: S. cerevisiae mec2-1 strain, at 50.0 µM, stronger effect = higher value
Outline: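 Cells of the genetically defined mec2-1 yeast strain are incubated with test compound. Inhibition of growth is calculated against vehicle-treated controls.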

| SMILES | growth inhibition |
| --- | --- |
| CC(=O)c1ccc(N=C2C=CC(=O)O2)cc1 | -14.9% |
| COc1cc(Br)cc2nc(-c3cccs3)oc12 | -46.9% |
| CC(C(O)c1ccc(Cl)cc1)C(O)(C(F)(F)F)C(F)(F)F (stereo not given) | 99.3% (active) |
| OC(NN=C1CCCC1)(C(F)(F)Cl)C(F)(F)Cl | -19.9% |
| c1ccc(OC23CC4CC(CC(C4)C2)C3)cc1 | -5% |
| CCCCC(=O)N/N=C/c1ccccc1OCC | 0.05% |
| CCOC(=O)CC(NC(=O)CC(N)C(=O)O)C(=O)OCC (stereo not given) | 3% |
| CN(C)CCC(C(=O)NCc1ccccc1)C(=O)NCc1ccccc1 | -9.95% |
| CCOc1ccc2nc(C)ccc2c1 | -14.7% |
| CCOc1ccc(-c2nc(-c3oc4ccccc4c(=O)c3OC(C)=O)cs2)cc1 | 1% |
| Nc1cccc2c1C(=O)c1cccc(N)c1C2=O | 16.4% |
| O=[N+]([O-])c1ccc(Sc2c3ccccc3nc3cc(Cl)ccc23)cc1 | -18.3% |
| O=c1c(SCc2ccc(Cl)cc2)c(N2CCCCC2)cnn1-c1ccccc1 | 19.4% |
| Cc1ccc(S(=O)(=O)N/N=C(/c2ccccc2)c2ccsc2C)cc1 | 37.3% |
| NC1=NN(c2ccccc2)C(=O)C1C(=O)CCC(=O)Nc1cccc(Cl)c1 (stereo not given) | -1.8% |
| CC#CC#C/C=C1/C=CC2(CC=CO2)O1 (stereo not given) | 7.95% |
| NC(=O)C1CCCC1 | 2.1% |
| O/N=C1/C(=C/c2ccccc2)CCCC1C(NO)c1ccccc1 (stereo not given) | 10.2% |
| C=C(C)CC(O)CCCCC (stereo not given) | -5.85% |
| CC(=O)OCC1OC(n2cnc(Br)c2[N+](=O)[O-])C(OC(C)=O)C1OC(C)=O (stereo not given) | 3.4% |

| SMILES | growth inhibition |
| --- | --- |
| CCCC(=O)OCCOc1ccccc1 | 2.3% |
| O=c1c2cccnc2cc(-c2ccccc2)n1CCO | -12.3% |
| C/C(=N\N=C(\Cc1ccccc1)c1ccccc1)c1ccccc1 | 3.95% |
| Nc1cccnc1NCC(O)c1ccccc1 (stereo not given) | -13.7% |
| C[C@@H]1OC(=O)N2CCCC(=C3SCCCS3)C12 (stereo not given in full) | -0.05% |
| CCNC(=O)[B-][N+](C)(C)C | 0.05% |
| Cc1cc(NN)c2cc3c(cc2n1)OCO3 | -2.6% |
| CCCCCN(CCCCC)CC(O)c1cc(-c2ccccc2)nc2c(Cl)cc(Cl)cc12 (stereo not given) | -1.1% |
| CCOc1ccc(N=Cc2cc(Br)ccc2O)cc1 | 0.6% |
| O=C1CSC(/C(=C/c2ccccc2)c2nc3ccccc3[nH]2)=N1 | -1.75% |
| O=C(N/N=C(/c1nc2ccc(Cl)cc2[nH]c1=O)C(O)c1ccc(Cl)cc1Cl)c1ccncc1 (stereo not given) | 10.2% |
| CCOC(=O)C1=C(O)c2ccccc2S(=O)(=O)N1C (tested in a mixture with another compound) | 20.3% |
| CCCCC(O)(CCCC)CC(C)C | 19.5% |
| COc1ccc(OC)c(NC(=O)C(=O)NNC(=O)c2sc(NNC(C)=O)nc2C)c1 | 28.8% |
| CCOC(=O)C(CCN(C)C)(CCN(C)C)c1ccccc1 | -2.75% |
| COc1cc(NC=C2C(=O)OC(C)(C)OC2=O)c(OC)c(C)c1OC | -27.1% |
| CC(C)(C)OC(=O)CC(NC(=O)OC(C)(C)C)C(=O)NC(Cc1ccccc1)C(N)=O (stereo not given) (Boc-Asp(OtBu)-Phe-NH2; configuration not given here) | 6.85% |
| CCOC(=O)C(c1ccccc1)N(CCCN(CC)CC)c1ccccc1 (stereo not given) | -3.25% |
| CC1(C)OC2(C)CCC1C1C2N1C(=O)Nc1cccc(Cl)c1 (stereo not given) | -13.8% |
| CC(=O)OCC12CCC(O1)C1C(=O)OC(=O)C12 (stereo not given) | -2.25% |

assay: NCI Yeast Anticancer Drug Screen. Data for the sgs1 mgt1 strain (AID 161);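 also: 0% = growth of cultures given vehicle only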; conditions: S. cerevisiae sgs1 mgt1 strain, at 50.0 µM, stronger effect = higher value
Outline: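 Read-out: growth inhibition vs vehicle controls. Cells: mutant yeast strain deficient in DNA damage repair.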

| SMILES | growth inhibition |
| --- | --- |
| CC(=O)c1ccc(N=C2C=CC(=O)O2)cc1 | -11.1% |
| COc1cc(Br)cc2nc(-c3cccs3)oc12 | -62.2% |
| CC(C(O)c1ccc(Cl)cc1)C(O)(C(F)(F)F)C(F)(F)F (stereo not given) | 99.2% (active) |
| OC(NN=C1CCCC1)(C(F)(F)Cl)C(F)(F)Cl | -4.45% |
| c1ccc(OC23CC4CC(CC(C4)C2)C3)cc1 | -5.2% |
| CCCCC(=O)N/N=C/c1ccccc1OCC | 0.6% |
| CCOC(=O)CC(NC(=O)CC(N)C(=O)O)C(=O)OCC (stereo not given) | -2.7% |
| CN(C)CCC(C(=O)NCc1ccccc1)C(=O)NCc1ccccc1 | 1.3% |
| CCOc1ccc2nc(C)ccc2c1 | 21.9% |
| CCOc1ccc(-c2nc(-c3oc4ccccc4c(=O)c3OC(C)=O)cs2)cc1 | 1.85% |
| Nc1cccc2c1C(=O)c1cccc(N)c1C2=O | 8.4% |
| O=[N+]([O-])c1ccc(Sc2c3ccccc3nc3cc(Cl)ccc23)cc1 | -18.5% |
| O=c1c(SCc2ccc(Cl)cc2)c(N2CCCCC2)cnn1-c1ccccc1 | 10.8% |
| Cc1ccc(S(=O)(=O)N/N=C(/c2ccccc2)c2ccsc2C)cc1 | 37% |
| NC1=NN(c2ccccc2)C(=O)C1C(=O)CCC(=O)Nc1cccc(Cl)c1 (stereo not given) | -11.4% |
| CC#CC#C/C=C1/C=CC2(CC=CO2)O1 (stereo not given) | 9.85% |
| NC(=O)C1CCCC1 | -5.25% |
| O/N=C1/C(=C/c2ccccc2)CCCC1C(NO)c1ccccc1 (stereo not given) | 27.2% |
| C=C(C)CC(O)CCCCC (stereo not given) | 19.7% |
| CC(=O)OCC1OC(n2cnc(Br)c2[N+](=O)[O-])C(OC(C)=O)C1OC(C)=O (stereo not given) | 17% |

| SMILES | growth inhibition |
| --- | --- |
| CCCC(=O)OCCOc1ccccc1 | 11% |
| O=c1c2cccnc2cc(-c2ccccc2)n1CCO | -16.2% |
| C/C(=N\N=C(\Cc1ccccc1)c1ccccc1)c1ccccc1 | -11.6% |
| Nc1cccnc1NCC(O)c1ccccc1 (stereo not given) | -9.45% |
| C[C@@H]1OC(=O)N2CCCC(=C3SCCCS3)C12 (stereo not given in full) | -2.6% |
| CCNC(=O)[B-][N+](C)(C)C | 3.75% |
| Cc1cc(NN)c2cc3c(cc2n1)OCO3 | 5.05% |
| CCCCCN(CCCCC)CC(O)c1cc(-c2ccccc2)nc2c(Cl)cc(Cl)cc12 (stereo not given) | 26.5% |
| CCOc1ccc(N=Cc2cc(Br)ccc2O)cc1 | 1.5% |
| O=C1CSC(/C(=C/c2ccccc2)c2nc3ccccc3[nH]2)=N1 | 0.15% |
| O=C(N/N=C(/c1nc2ccc(Cl)cc2[nH]c1=O)C(O)c1ccc(Cl)cc1Cl)c1ccncc1 (stereo not given) | -15.5% |
| CCOC(=O)C1=C(O)c2ccccc2S(=O)(=O)N1C (tested in a mixture with another compound) | 14% |
| CCCCC(O)(CCCC)CC(C)C | -2.4% |
| COc1ccc(OC)c(NC(=O)C(=O)NNC(=O)c2sc(NNC(C)=O)nc2C)c1 | 47.4% |
| CCOC(=O)C(CCN(C)C)(CCN(C)C)c1ccccc1 | 21.6% |
| COc1cc(NC=C2C(=O)OC(C)(C)OC2=O)c(OC)c(C)c1OC | -10.1% |
| CC(C)(C)OC(=O)CC(NC(=O)OC(C)(C)C)C(=O)NC(Cc1ccccc1)C(N)=O (stereo not given) (Boc-Asp(OtBu)-Phe-NH2; configuration not given here) | -3.85% |
| CCOC(=O)C(c1ccccc1)N(CCCN(CC)CC)c1ccccc1 (stereo not given) | 1.6% |
| CC1(C)OC2(C)CCC1C1C2N1C(=O)Nc1cccc(Cl)c1 (stereo not given) | -2.25% |
| CC(=O)OCC12CCC(O1)C1C(=O)OC(=O)C12 (stereo not given) | -9.2% |
